Measured values from PubChem BioAssay (NCATS).
“And” between values parts separate entries of the source, which are not always exact repeats. Identical values can stand only once. Inconclusive results are not listed. Entries that show only a call come without a potency. Some structures have more than one record in an assay (separate samples or runs), and their calls can disagree. The source made the active and inactive calls. The call rests on the fitted dose curve; in most records, active means well fitted curve in the direction sought with a large enough effect; inconclusive means small, poorly fitted or top-dose-only effect, or another doubt; inactive means no such curve, though single readings can be large; an effect the other way counts as inactive or inconclusive.

Legend:
[1] = P-glycoprotein substrates identified in KB-3-1 adenocarcinoma cell line, qHTS therapeutic library screen (AID 1346986); further: nearly all actives have a fitted effect of over 60% in size;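 further: potency means the concentration at half of the fitted maximal effect; potency is for cytotoxicity meaning loss of cell viability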
In short: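 KB-3-1 parental cells and P-gp-overexpressing KB-8-5-11 (colchicine omitted during assay) plated at 500 cells/well, dosed in dose-response, incubated 72 h at 37 degree C. CellTiter-Glo luminescence read; KB-8-5-11 also tested with tariquidar.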

[2] = P-glycoprotein substrates identified in KB-8-5-11 adenocarcinoma cell line, qHTS therapeutic library screen (AID 1346987); further: nearly all actives have a fitted effect of over 65% in size; further: potency means the concentration at half of the fitted maximal effect
In short: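 KB-8-5-11: colchicine-selected sub-line of KB-3-1 over-expressing P-gp; assay medium lacked colchicine. 72 h drug exposure at 37 degree C, CellTiter-Glo.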

[3] = NS1 protein of Zika virus - qHTS assay to identify small molecule inhibitors in human HEK 293 cells (AID 1347053); further: series mostly up to about 46 µM; nearly all actives have a fitted effect of over 55% in size
In short: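 HEK 293; 20 h pre-culture, 37 C/5% CO2; cpd 1 h pre-infection; ZIKV MR766, MOI = 0.5, 24 h, 37 C; TR-FRET NS1 readout (two anti-NS1 Abs); norm. to no-virus vs infected.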

[4] = qHTS of pediatric cancer cell lines to identify multiple opportunities for drug repurposing: Primary screen for TC32 cells (AID 1347089); further: nearly all actives have a fitted effect of over 60% in size
In short: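 Luminescent ATP read-out (CellTiter-Glo) of metabolically active TC32 cells after 48 h exposure. Concentration-response curves came from 11-point (MIPE, 0.78 nM–46 µM) or 8-point (NPC, 0.59 nM–46 µM) primary titrations; follow-up used 11 points.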

[5] = qHTS of pediatric cancer cell lines to identify multiple opportunities for drug repurposing: Primary screen for A673 cells (AID 1347092); further: nearly all actives have a fitted effect of over 45% in size; further: potency means the concentration at half of the fitted maximal effect
In short: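 Cell viability of A673 measured by CellTiter-Glo ATP luminescence after 48 hours compound exposure. Dilution series spanned 0.78 nM to 46 µM (MIPE, 11-point) or 0.59 nM to 46 µM (NPC, 8-point); bortezomib 2.3 uM positive control.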

[6] = qHTS of pediatric cancer cell lines to identify multiple opportunities for drug repurposing: Primary screen for SK-N-MC cells (AID 1347093); further: potency means the concentration at half of the fitted maximal effect
In short: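 Metabolically active cells were quantified by ATP-dependent luminescence (CellTiter-Glo, 15 min at room temperature) following 48 h treatment. Cells had been plated at 500-1,000 per well and settled for 5 h beforehand.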

[7] = qHTS of pediatric cancer cell lines to identify multiple opportunities for drug repurposing: Primary screen for U-2 OS cells (AID 1347096); further: nearly all actives have a fitted effect of over 50% in size
In short: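 Cells (500-1,000/well) in growth media were settled 5 h at 37 degrees C, then given compounds for 48 h. Viability was read as CellTiter-Glo luminescence. Primary runs used MIPE at 11 points (0.78 nM-46 µM) and NPC at 8 points (0.59 nM-46 µM); follow-ups used 11 points.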

[8] = qHTS of pediatric cancer cell lines to identify multiple opportunities for drug repurposing: Primary screen for BT-37 cells (AID 1347094); further: potency means the concentration at half of the fitted maximal effect
In short: (§1)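 CRCs from 8- or 11-point titrations (lowest final 0.59 nM NPC, 0.78 nM MIPE). Cell viability: CellTiter-Glo after 48 h incubation, 15 min room-temperature development, luminescence imaging.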

[9] = qHTS of pediatric cancer cell lines to identify multiple opportunities for drug repurposing: Primary screen for Saos-2 cells (AID 1347097); further: nearly all actives have a fitted effect of over 40% in size; further: potency means the concentration at half of the fitted maximal effect
In short: as §1

[10] = qHTS of pediatric cancer cell lines to identify multiple opportunities for drug repurposing: Primary screen for SJ-GBM2 cells (AID 1347091); further: potency means the concentration at half of the fitted maximal effect
In short: (§2)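 Eight- or eleven-point concentration series, 48 h treatment at 37 degrees C in growth media; readout CellTiter-Glo luminescence. Potency and efficacy were taken from the concentration-response curves.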

[11] = qHTS of pediatric cancer cell lines to identify multiple opportunities for drug repurposing: Primary screen for NB-EBc1 cells (AID 1347095); further: potency means the concentration at half of the fitted maximal effect
In short: as §1

[12] = qHTS of pediatric cancer cell lines to identify multiple opportunities for drug repurposing: Primary screen for DAOY cells (AID 1347090); further: nearly all actives have a fitted effect of over 55% in size; further: potency means the concentration at half of the fitted maximal effect
In short: as §2

| Structure (SMILES) | Potency [1] | Potency [2] | Potency [3] | Potency [4] | Potency [5] | Potency [6] | Potency [7] | Potency [8] | Potency [9] | Potency [10] | Potency [11] | Potency [12] |
| --- | --- | --- | --- | --- | --- | --- | --- | --- | --- | --- | --- | --- |
| COc1cc2ncnc(Nc3cc(Br)c(O)c(Br)c3)c2cc1OC | inactive | inactive | inactive | inactive | 0.0118 µM (active) | 0.0066 µM (active) | inactive |  |  |  |  |  |
| Cc1cc2c(cc1C1(c3ccc(C(=O)O)cn3)CC1)C(C)(C)CCC2(C)C | inactive | inactive | inactive | inactive |  |  | inactive | inactive | inactive |  |  |  |
| Cn1c(=O)c(Oc2ccc(F)cc2F)cc2cnc(NC3CCOCC3)nc21 | inactive | inactive | inactive |  | inactive | inactive | inactive | inactive |  | inactive | inactive |  |
| NC(=O)c1ccc(N(C(N)=O)c2c(F)cccc2F)nc1-c1ccc(F)cc1F | inactive | inactive | inactive | inactive |  |  | inactive | inactive | inactive | inactive | inactive |  |
| CCCCn1c(=O)n(Cc2ccccc2F)c(=O)c2[nH]c(Cc3ccc(NC(C)=O)cc3)nc21 | inactive | inactive | inactive |  |  |  | inactive | inactive | inactive | inactive | inactive | 23.5 µM (active) |
| CN1CCN(c2cccc(Nc3nc4c(-c5ccc(S(C)(=O)=O)cc5)cccn4n3)c2)CC1 | inactive and 23.1 µM (active) | inactive and 20.6 µM (active) |  |  | 9.35 µM (active) | 1.48 µM (active) | inactive |  | 18.7 µM (active) |  | inactive | inactive |
| CCCCC(C)(C)[C@H](O)C=C[C@H]1[C@H](O)CC(=O)[C@H]1CC=CCCCC(=O)O | inactive | inactive |  |  |  |  | inactive |  | inactive | inactive | 5.26 µM (active) | inactive |
| CC1C(=O)OC2C(O)C34C5CC(C(C)(C)C)C36C(OC(=O)C6O)OC4(C(=O)O5)C12O (stereo not given) | inactive |  | inactive | inactive | 18.7 µM (active) |  | inactive |  | inactive | inactive | 14.8 µM (active) | inactive |
| Cc1ccccc1C(=O)c1ccc(Nc2ccc(Br)cc2N)cc1Cl | 14.6 µM (active) | 20.6 µM (active) |  | inactive | 18.7 µM (active) | 16.6 µM (active) |  |  | 18.7 µM (active) | 23.5 µM (active) |  |  |
| CC(C)CN(C[C@H](O)[C@H](Cc1ccccc1)NC(=O)O[C@H]1CCOC1)S(=O)(=O)c1ccc(N)cc1 | inactive | inactive |  |  | 11.8 µM (active) |  | inactive |  |  | inactive | inactive |  |
| O=C(O)CCC=CCC[C@@H]1[C@H](N2CCCCC2)[C@@H](O)C[C@@H]1OCc1ccc(-c2ccccc2)cc1 | inactive | inactive | inactive | inactive |  |  | inactive | inactive |  | inactive | inactive |  |
| CN1C(=O)C(Cc2c[nH]c3ccccc23)NC1=S (stereo not given) | inactive | inactive |  | inactive | inactive |  | inactive | inactive | inactive | inactive | inactive |  |
| CNC(=O)c1cc(COc2nnc(Nc3ccc(Cl)cc3)c3ccoc23)ccn1 | inactive | inactive |  |  |  | 23.5 µM (active) |  |  | 18.7 µM (active) | 20.9 µM (active) | 23.5 µM (active) | 23.5 µM (active) |
| CC[C@H](NC(=O)[C@H](C)NC)C(=O)N1C[C@@H](O)C[C@H]1Cc1c(-c2[nH]c3cc(F)ccc3c2C[C@H]2C[C@H](O)CN2C(=O)[C@H](CC)NC(=O)[C@H](C)NC)[nH]c2cc(F)ccc12 | inactive | inactive |  | inactive | 0.0118 µM (active) | 1.18 µM (active) | inactive | 0.217 µM (active) | 0.372 µM (active) | 0.0469 µM (active) | 0.418 µM (active) | 2.35 µM (active) |
| Cc1ccc(S(=O)(=O)Nc2nc3ccccc3nc2Nc2ccc3nsnc3c2)cc1 | inactive and 20.6 µM (active) | inactive and 2.91 µM (active) |  |  | 0.0013 µM (active) | 0.0512 µM (active) |  | 0.0376 µM (active) |  | 0.0575 µM (active) | 0.645 µM (active) | 0.407 µM (active) |
| C[C@@]1(c2cc(-c3cncnc3)c(F)cc2F)CCSC(N)=N1 | inactive | inactive |  | inactive | 0.0469 µM (active) |  | inactive | 3.06 µM (active) | 2.96 µM (active) | 4.69 µM (active) | 8.33 µM (active) |  |
| CO[C@H]1O[C@@H]2O[C@@]3(C)CC[C@@H]4[C@@H](C)CC[C@@H]([C@H]1C)[C@@]24OO3 | inactive |  | inactive | inactive | inactive | 5.26 µM (active) | inactive |  |  | inactive |  | inactive |
| COc1cc2nccc(Oc3ccc(NC(=O)Nc4ccc(F)cc4F)c(F)c3)c2cc1OC | 7.31 µM (active) | 7.31 µM (active) |  |  |  | 3.72 µM (active) | inactive | inactive |  | 2.96 µM (active) | 2.35 µM (active) |  |
